# The list is not random: actives were taken first. Their share in the collection is about 2.4%.
# D2 PAM-1 = HTS Assay for Positive Allosteric Modulators of the Human D2 Dopamine Receptor: Primary Screen for Potentiators. D(2) dopamine receptor (Homo sapiens), P14416. HEK293 T-REx D2, calcium flux, EC20 dopamine potentiation. potentiation, % at 10 µM. 340,000 compounds, 0.34% hits. AID 485347, 2010;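 active means potentiation over 3 SD above the plate norm, cut at about 30% in these data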; further: 0% is about no effect
# Target sequence (P14416 whole entry, looked up): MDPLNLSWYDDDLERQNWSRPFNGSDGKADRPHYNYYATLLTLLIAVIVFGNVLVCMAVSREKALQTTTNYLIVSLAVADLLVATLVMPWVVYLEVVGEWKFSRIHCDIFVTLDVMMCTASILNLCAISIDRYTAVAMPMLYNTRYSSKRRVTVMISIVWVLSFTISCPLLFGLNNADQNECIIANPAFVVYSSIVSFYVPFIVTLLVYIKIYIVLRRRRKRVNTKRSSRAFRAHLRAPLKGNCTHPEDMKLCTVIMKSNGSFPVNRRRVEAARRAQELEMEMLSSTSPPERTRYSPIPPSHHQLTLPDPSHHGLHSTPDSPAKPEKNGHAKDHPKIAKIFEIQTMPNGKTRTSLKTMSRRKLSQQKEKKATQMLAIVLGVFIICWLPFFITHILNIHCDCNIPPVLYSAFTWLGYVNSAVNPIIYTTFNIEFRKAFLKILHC
#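 Cells plated with tetracycline inducer and held overnight at 30 C; calcium dye loaded 30–90 min at room temperature; baseline taken, compound added and read 180 s; EC20 dopamine then added and read 180 s.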
# D2 antagonist = HTS Assay for Allosteric Antagonists of the Human D2 Dopamine Receptor: Primary Screen for Antagonists; D(2) dopamine receptor (Homo sapiens), P14416; HEK293 TREx D2 cells, calcium flux, dopamine EC80; inhibition, % at 10 µM; 340,000 compounds, 2% hits; in the data active means inhibition above about 30%; inactive means below that, where a call was filed; further: 0% is about no effect
#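 Overnight-induced (tetracycline, 30 C) HEK293 T-REx cells carrying force-coupled D2 receive a no-wash calcium dye, then compound, then EC80 dopamine at 180 s; signals are read kinetically throughout.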
# D2 ag-1 = HTS Assay for Allosteric Agonists of the Human D2 Dopamine Receptor: Primary Screen for Agonists; 340,000 compounds, 0.53% hits; activation, % at 2 µM; HEK293 T-REx D2 cells, calcium flux agonist mode;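 active means activation over 3 SD above normal in the single-dose calcium agonist read, cut at about 30% in these data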; further: 0% is about no effect
#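 Tetracycline-induced HEK293 T-REx cells with force-coupled D2 receptor, plated overnight at 30 C, loaded with no-wash calcium dye. After a 10 s baseline, compound was pin-added and calcium flux read kinetically for 180 s; calcium rises flagged agonists.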
# D2 ag-2 = Beta-Arrestin HTS for Positive Allosteric Modulators of the Human D2 Dopamine Receptor: Agonists; 360,000 compounds, 0.084% hits; DiscoveRx PathHunter D2 beta-arrestin, luminescence, 90 min; 100% = 57 uM dopamine signal; activation, % (no concentration beside the values); AID 624465, 2012; in the data active means activation above about 40%
#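 DiscoveRx PathHunter D2 beta-arrestin cells (2,100/well) attached overnight, then compound-stimulated 90 min at 37 C in HBSS/10 mM HEPES/0.1% Tween-20 buffer; beta-galactosidase complementation read by luminescence after 1 h at ambient temperature. Dopamine 57 uM final (EC100) as control.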
# D2 PAM-2 = Beta-Arrestin HTS for Positive Allosteric Modulators of the Human D2 Dopamine Receptor: Potentiators | AID 624464, 2012 | DiscoveRx D2 beta-arrestin cells, luminescence, 90 min; 100% = 57 uM dopamine signal | potentiation, % (no concentration beside the values) | D(2) dopamine receptor (Homo sapiens), P14416 | 360,000 compounds, 0.23% hits; in the data active means potentiation above about 50%
#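 PathHunter D2 cells, attached overnight at 37 deg C, received compound in DMSO plus dopamine at EC20 (50 nM final) for 90 min at 37 deg C. Beta-arrestin recruitment was read as luminescence after 1 h with detection reagent at ambient temperature.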
# * hit, by the source's call; ? = inconclusive; · = not tested or not shown; ! = repeats disagree.
SMILES,D2 PAM-1,D2 antagonist,D2 ag-1,D2 ag-2,D2 PAM-2
CN(CCNC(=O)C1CCC(=O)N(Cc2cccc(F)c2)C1)CCc1ccccc1 (stereo not drawn),-10,1,23,0,-26
O=C(Nc1ccccc1)/C(=C\c1ccc2c(c1)OCO2)NC(=O)c1ccco1,-8,30*,-1,0,-2
Cc1ccc(CNC(=O)CO/N=C/c2ccc(C(C)(C)C)cc2)cc1,-11,38*,1,-3,-17
CNC(=O)c1ccc(NC(=O)C2CCN(S(=O)(=O)c3cccc(C(F)(F)F)c3)CC2)cc1,-2,30*,1,1,14
CCOC(=O)C(C)n1cnc2c(nnn2-c2ccccc2)c1=O (stereo not drawn),-2,-19,0,-2,-3
CCC(C)n1c(=O)c2sccc2n2c(CCCC(=O)N3CCN(c4ccccc4)CC3)nnc12 (stereo not drawn),1,·,1,·,·
Cc1cccc2cc(C#N)c(SCC(=O)N3CC(=O)Nc4ccccc43)nc12,-2,34*,3,-3,8
Cc1ccc(/C=C/C(=O)Nc2ncc(C)s2)o1,8,-4,0,10,25
CN(C)CCNc1ncnc2c1ncn2[C@H]1CN(CCc2ccccc2)C[C@@H](CO)O1,·,·,·,-5,-9
NC(=O)c1ccsc1NC(=O)CN1C(=O)NC2(CCCCC2)C1=O,-7,-4,0,2,-2
CCc1ccc(CN2CCc3nc(Nc4ccc5c(c4)OCCO5)ncc3C2)cc1,2,·,4,·,·
O=[N+]([O-])c1nn(-c2ccccc2)n(O)c1=NCCc1ccccc1,-3,-2,1,?,161*
CCC(=O)Nc1cccc(C(=O)c2ccccc2)c1,31*,-17,-1,1,4
C=C(C)COc1ccc(-c2[nH]ncc2-c2ccccc2)c(O)c1,7,-6,0,7,84*
CCC(=O)Nc1ccccc1Nc1cc(C#N)c(C#N)cc1[N+](=O)[O-],-3,8,-1,10,74*
COc1ccc(CCN=CC2=C(O)CC(C)(C)CC2=O)cc1,3,31*,0,-2,9
Cc1ccc(C)c(N2CCN(C(=O)CN3C(=S)NC(C)(C)CC3C)CC2)c1 (stereo not drawn),2,41*,5,2,-3
O=C(CCN1CCN(S(=O)(=O)c2ccc(Cl)cc2)CC1)Nc1ccc(F)cc1,11,·,·,-1,-8
Nc1nonc1OCCOCCOCCOc1nonc1N,11,-17,0,-3,-1
O=C(CN1C(=O)COc2ccc(S(=O)(=O)N3CCOCC3)cc21)N1CCN(c2ccccc2)CC1,-4,·,-1,·,·
O=c1cc(-c2ccco2)nc(SCc2cccc(Cl)c2)[nH]1,0,-1,0,5,54*
COc1ccc(N2C(=O)C(CC(=O)Nc3ccc(F)cc3)N(Cc3ccc4c(c3)OCO4)C2=O)cc1 (stereo not drawn),-23,·,0,·,·
CCN(CC)c1ccc(NC(=O)Cn2c3ncccc3c(=O)n2-c2ccccc2)c(C)c1,-1,·,·,·,·
Clc1ccc(N=c2ssnc2Cl)nc1,-8,-5,1,-1,103*
Clc1ccc(/C=N/Nc2nnc(-c3ncc[nH]3)c3ccccc23)cc1,-18,70*,0,-4,-17
SMILES,D2 PAM-1,D2 antagonist,D2 ag-1,D2 ag-2,D2 PAM-2
Cc1cccc(C)c1NC(=S)N/N=C/c1ccc(C(=O)O)cc1,-1,36*,0,-1,1
Nc1cc(N)nc(SCCc2ccccc2)n1,-1,47*,1,2,1
C#CC(C)(CC)NC(=O)c1cc2c(n(-c3ccc(Cl)cc3)c1=O)CC(C)(C)CC2=O (stereo not drawn),-1,·,0,·,·
N#CC[C@H](Cc1ccccc1)N1CCN(Cc2ccccc2)CCC1=O,0,11,1,0,-4
O=C(O)CCCC(=O)Nc1nc(-c2ccc(F)cc2)cs1,34*,9,-1,-1,-9
CCN1C(=O)c2cccc3c(S(=O)(=O)N4CCC(C)CC4)ccc1c23,-4,37*,-1,-3,1
COc1ccc(-n2nc(C(=O)N3CCCC(C)C3)c3c4ccccc4n(C)c3c2=O)cc1Cl (stereo not drawn),-2,·,0,·,·
CCOC(=O)c1c(NC(=O)/C=C/c2ccc(OCC)c(OC)c2)sc2c1CCC2,7,·,2,·,·
CC(C)CCNC(=O)CCc1nnc(Cc2c[nH]c3ccccc23)o1,1,-5,1,-2,-2
COc1ccc(CCNC(=O)c2ccc3nc(-c4ccco4)c(-c4ccco4)nc3c2)cc1OC,10,-6,6,9,61*
OC1(c2ccc3c(c2)OCO3)CCN(Cc2ccc(F)cc2)CC1,-22,73*,2,-6,-40
N#CN=C(c1ccccc1)c1ccccc1,1,7,1,0,-4
CCc1ccc(N=c2c([N+](=O)[O-])nn(-c3ccc4c(c3)OCCO4)n2O)cc1,2,18,-1,11,?
CCCn1c2ccccc2c2cnn(CC(=O)Nc3cccc(C(=O)OCC)c3)c(=O)c21,-4,·,0,·,·
COc1cc(/C=N\NC(=O)c2ccc(C)nc2)ccc1OC(=O)c1ccco1,-10,34*,0,1,3
Cc1cc(NC(=O)CCS(=O)(=O)c2nc(-c3ccccc3)cc(C(F)(F)F)n2)no1,38*,13,1,-7,-19
COc1cc2[nH]c(C(=O)N3CCN(C)CC3)cc2c(OC)c1OC,8,5,2,-3,-4
O=C(Cc1cc(=O)[nH][nH]1)N/N=C/c1ccccc1Cl,9,-13,0,-1,2
O=c1c2c3c(sc2nc2n1CCCCC2)CCCCC3,8,57*,0,·,·
CCOc1ccccc1CNC(=O)c1ccc(NC(=O)N2CC(C)Sc3ccccc32)cc1 (stereo not drawn),0,·,·,·,·
COc1ccc(CCNC(=O)c2noc3c2CCCC3)cc1OC,2,42*,0,-1,-13
O=C(CCNS(=O)(=O)c1cccc2nonc12)NC1CCCCC1,-5,31*,0,-1,-6
C=C1C(=O)C=C2CN(C(=O)c3ccccc3)[C@@](Cc3ccc(F)cc3)(C(=O)OC)[C@@H]12,9,44*,24,-9,-24

# Assay outcomes as filed in PubChem BioAssay.
